Compound activity deposited in PubChem BioAssay by National Center for Advancing Translational Sciences (NCATS).
This is a sample that favours compounds with a hit; in the whole collection about 18% have one here.
LDHA block – qHTS assay for inhibitors of human lactate dehydrogenase; purified LDHA, NADH/diaphorase-resazurin fluorescence; active compounds read low; activity change, % (values are at about 110 or 230 µM); 480,000 tested, 0.15% active; AID 1347041, 2019; in the data active = activity change below about -30%; inconclusive = mostly about -25% to -30%
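Human LDH5 (2 nM) was incubated with 0.06 mM NADH and 0.2 mM pyruvate for 5 min at room temperature in Tris pH 7.4. Remaining NADH was coupled through diaphorase/resazurin, and resorufin fluorescence was read at 0 and 20 min.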
IL1B secr inh – qHTS for Inhibitors of Inflammasome Signaling: IL-1-beta AlphaLISA Primary Screen | THP-1 LPS/ATP IL-1B secretion, AlphaLISA, 16 h; active compounds read low | activity change, % at 57.5 µM | 360,000 tested, 4.7% active; in the data active = activity change below about -50%; inconclusive = mostly about -30% to -49%
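THP-1 cells pretreated 1 hr with compounds (up to 57.5 uM final), then stimulated with LPS (250 ng/mL final) plus ATP (1.25 mM final); secreted IL-1B measured by AlphaLISA after 16 hr, decreased signal indicating inhibition.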
TDP1 cell CPT – qHTS for Inhibitors of human tyrosyl-DNA phosphodiesterase 1 (TDP1): qHTS in cells in presence of CPT. chicken DT40 Tdp1-/-;hTDP1 cells + 20 nM CPT, ATP luminescence, 48 h. 420,000 tested, 12% active. Potency, µM (highest dose often 46.2 µM), usual class: inhibitors; note: nearly all actives have a fitted effect of over 55% in size
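Cell growth measured by CellTiter-Glo luminescence after a minimum 48 h, 37 C compound exposure with 20 nM CPT in Tdp1-knockout DT40 cells stably expressing hTDP1, seeded 400/well; qHTS titration format.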
Gal4-VP16 FLuc – VP16 counterscreen qHTS for inhibitors of ROR gamma transcriptional activity. Drosophila S2 Gal4-VP16 UAS-luciferase, luminescence, 20 h. Potency, µM (series often up to 53.6 µM), most hits filed as inhibitors. AID 2546, 2010. 310,000 tested, 3.5% active;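 note: Gal4-VP16 expression switched on by copper sulfate through the metallothionein promoter; nearly all actives have a fitted effect of over 50% in size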
TDP1 cell noCPT – qHTS for Inhibitors of human tyrosyl-DNA phosphodiesterase 1 (TDP1): qHTS in cells in absence of CPT. Potency, µM (doses to about 46.2 µM), usual class: inhibitors. AID 686978, 2013. DT40 Tdp1-/- hTDP1 cells, no CPT, ATP luminescence, 48 h. 420,000 tested, 15% active; note: nearly all actives have a fitted effect of over 55% in size
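Readout: luminescence from CellTiter-Glo after 30 min in the dark at RT. Cells: DT40 Tdp1-/- with stable hTDP1, 400/well. Exposure: compounds alone, ≥48 hr, 37 °C.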
RORgamma inh – qHTS for inhibitors of ROR gamma transcriptional activity; Nuclear receptor ROR-gamma (Mus musculus), P51450; Drosophila S2 Gal4-RORgamma UAS-luciferase reporter, 20 h; Potency, µM (highest dose often 53.6 µM), usual class: inhibitors; 310,000 tested, 5.4% active; AID 2551, 2010; note: nearly all actives have a fitted effect of over 60% in size
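ROR gamma transcriptional activity was tracked as Gal4-UAS luciferase output in stably transfected Drosophila Schneider cells, with compound added 1 hr before 700 uM copper sulfate induction and a 20 hr ambient-temperature incubation.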
Of the large screens only hits and unclear results are named; the others gave an inactive call. Unless noted, calls come from the whole dose curve; as a rule, active = well fitted curve in the direction sought with a large enough effect; inconclusive = small, poorly fitted or top-dose-only effect, or another doubt; inactive = no such curve, though single readings can be large; an effect the other way counts as inactive or inconclusive.

CCc1cccc(CC)c1NC(=O)/C(C#N)=C/c1ccccc1C(F)(F)F	IL1B secr inh -99, TDP1 cell CPT inconclusive, Gal4-VP16 FLuc 10µM, TDP1 cell noCPT 21µM, RORgamma inh 11µM
CCOC(=O)C1=CN(CC2CCCO2)C=C(C(=O)OCC)C1c1ccccc1C(F)(F)F (stereo unspecified)	TDP1 cell CPT inconclusive, TDP1 cell noCPT 18µM
COc1ccc(NC(=O)COc2cccc3c2CCN(Cc2cccnc2)C3=O)c(OC)c1	TDP1 cell CPT 11.6µM, TDP1 cell noCPT 10.3µM
COc1ccc(CCN(C)C(=O)COc2ccc(C(=O)c3ccccc3)cc2)cc1OC	TDP1 cell CPT inconclusive, TDP1 cell noCPT inconclusive (no result: Gal4-VP16 FLuc, RORgamma inh)
CCOC(=O)c1cncc(C#N)c1	none (no result: IL1B secr inh, TDP1 cell CPT, Gal4-VP16 FLuc, TDP1 cell noCPT, RORgamma inh)
Cc1ccc(NC(=O)C2CCCN(c3ncnc4onc(C)c34)C2)cc1Cl (stereo unspecified)	TDP1 cell CPT 10.3µM, TDP1 cell noCPT 16.4µM (no result: IL1B secr inh, Gal4-VP16 FLuc, RORgamma inh)
COc1ccc(C2C=C(c3ccc(Br)s3)Nc3ncnn32)cc1OC (stereo unspecified)	none (no result: LDHA block, IL1B secr inh, TDP1 cell CPT, TDP1 cell noCPT)
O=C(NCC(c1ccco1)N1CCCC1)c1ccc(Cl)cc1 (stereo unspecified)	none
O=C1[C@@H](Oc2ccccc2)[C@@H](c2ccncc2)N1c1ccccc1	TDP1 cell CPT inconclusive, TDP1 cell noCPT 18µM (no result: Gal4-VP16 FLuc, RORgamma inh)
COc1ccc(CNc2cc(-c3ccccc3OC)ncn2)c(OC)c1	TDP1 cell CPT inconclusive, TDP1 cell noCPT inconclusive (no result: LDHA block, IL1B secr inh)
O=C(CN1CCN(Cc2ccccc2Cl)C1=O)NCCc1ccc(Cl)cc1	TDP1 cell noCPT inconclusive (no result: IL1B secr inh, Gal4-VP16 FLuc, RORgamma inh)
COCC(=O)N(CCN(C)C)Cc1cc2cc3c(cc2nc1Cl)OCO3	none
COC(=O)c1ccc(COc2cccc(C=O)c2)o1	none (no result: IL1B secr inh, TDP1 cell CPT, Gal4-VP16 FLuc, TDP1 cell noCPT, RORgamma inh)
N#C/C(=C\c1ccccc1C(F)(F)F)C(=O)Nc1ccccc1	IL1B secr inh -69.7
CCn1c(=S)sc2c(=O)n(CC(=O)Nc3cc(OC)ccc3OC)c(C)nc21	TDP1 cell CPT inconclusive, TDP1 cell noCPT 18.4µM
